Screening data from PubChem.
Tb PYK inh – inhibitors of Trypanosoma brucei pyruvate kinase | AID 624173 | Q57TT1 | 410,000 tested, 0.12% active | Potency, µM (series often up to 76.8 µM), usual class: inhibitors | TbPYK enzyme, Kinase-Glo Plus ATP luminescence, 45 min; further: nearly all actives have a fitted effect of over 50% in size
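In this concentration-response screen, enzyme-free wells defined baseline while DMSO plates tracked drift. Each reaction combined TbPYK, substrate, compound and 130 uM ADP for 45 min at room temperature. Kinase-Glo Plus luminescence gave the signal.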
Giardia FBPA inh-1 – inhibitors of Giardia lamblia fructose-1,6-bisphosphate aldolase | A8B2U2 | purified Giardia FBPA | Potency, µM (highest dose often 59.6 µM), hits mostly inhibitors | 290,000 tested, 0.71% active | AID 2451; further: nearly all actives have a fitted effect of over 55% in size
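40 nM FBPA preincubated 10 min at RT with compound (up to 57.5 uM final), then substrate plus GAPDH/TPI/NAD/arsenate coupling and diaphorase/resazurin added. Fluorescence read after 20 min at RT, 525/598 nm.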
Shiga toxin inh – Shiga toxin inhibition. 290,000 tested, 9.2% active. Vero cells, Shiga toxin protein synthesis inhibition reporter. inhibition, % at 38.7 µM; in the data active means inhibition mostly above about 28%, no sharp cut-off; inactive means mostly below about 43%
RE007 growth inh – less growth of the S. pombe RE007 Vpr strain. S. pombe RE007 Vpr strain, BacTiter-Glo ATP luminescence, 24 h. Potency, µM (titrated, usually from 92.2 µM), hits mostly inhibitors. 360,000 tested, 0.21% active; active means well fitted falling curve with a large enough effect; inconclusive means small, poorly fitted or top-dose-only effect; inactive means no such curve, though single readings can be large or run the other way; further: nearly all actives have a fitted effect of over 50% in size
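Fission yeast RE007 carrying one integrated HIV-1 vpr copy, seeded at OD 0.01 in PMG+AL medium with 23 nL pinned compound. Grown 24 h at 30 degrees; viability read by BacTiter-Glo luminescence after 5 min.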
Cycloheximide cs – counter-screen hit for Shiga toxin inhibitors, cycloheximide; cell reporter, cycloheximide protein synthesis inhibition counterscreen; max response, %; 300,000 tested, 12% active; AID 2314; in the data active means max response mostly above about 13%, no sharp cut-off; inactive means mostly below about 14%; further: read at 38.3 µM for the half of the compounds with a filed dose
LmPK inhibitor – blocks Leishmania mexicana pyruvate kinase activity | purified LmPK, Kinase-Glo ATP luminescence, 1 h | Potency, µM (titrated, usually from 57.5 µM), hits mostly inhibitors | 290,000 tested, 0.37% active
Target sequence (Q27686 whole entry, looked up): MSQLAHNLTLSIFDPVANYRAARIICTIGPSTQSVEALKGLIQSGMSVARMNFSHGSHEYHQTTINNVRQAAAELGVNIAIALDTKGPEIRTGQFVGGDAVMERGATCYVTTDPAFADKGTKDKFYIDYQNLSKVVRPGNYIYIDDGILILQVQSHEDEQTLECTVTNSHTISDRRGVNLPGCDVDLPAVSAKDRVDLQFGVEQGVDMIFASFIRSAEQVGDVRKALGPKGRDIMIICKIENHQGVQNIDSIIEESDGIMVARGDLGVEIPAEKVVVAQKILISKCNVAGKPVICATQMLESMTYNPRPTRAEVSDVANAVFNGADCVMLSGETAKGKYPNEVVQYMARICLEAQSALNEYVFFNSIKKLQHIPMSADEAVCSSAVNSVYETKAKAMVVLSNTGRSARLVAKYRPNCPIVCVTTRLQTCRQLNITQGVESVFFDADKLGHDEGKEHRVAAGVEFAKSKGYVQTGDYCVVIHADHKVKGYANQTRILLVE
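In 50 mM imidazole pH 7.2 with 7 mM MgCl2, LmPK (0.1 nM) turned over PEP (0.5 mM) and ADP (0.1 mM) for 1 h at room temperature. Luciferase read-out of ATP.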
Giardia growth – Giardia lamblia growth inhibition | 1,500 tested, 5% active | Potency, µM (highest dose often 57.5 µM), actives largely listed as inhibitors | Giardia lamblia trophozoite growth inhibition | shares compounds with Giardia FBPA inh-1;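 further: trophozoites exposed to compound for 48 h at 37 °C; nearly all actives have a fitted effect of over 70% in size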
Mammal cell tox – mammalian cytotoxicity of Giardia aldolase inhibitor hits. shares compounds with Giardia FBPA inh-1. mammalian cell viability counter-screen, qHTS. Potency, µM (highest dose often 57.5 µM), hits mostly inhibitors. 1,500 tested, 4% active. AID 2786;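 further: Chinese hamster ovary cells used as mammalian cytotoxicity surrogate; viability measured as cellular ATP by luminescence; compound exposure lasted 48 h before reading; nearly all actives have a fitted effect of over 60% in size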
Giardia FBPA inh-2 – confirmation of Giardia fructose-bisphosphate aldolase inhibitors. 1,500 tested, 5% active. Potency, µM (series often up to 57.5 µM), usual class: inhibitors. shares compounds with Giardia FBPA inh-1. purified Giardia aldolase enzyme activity, qHTS; further: nearly all actives have a fitted effect of over 45% in size
Rabbit FBPA inh – blocks rabbit muscle aldolase in Giardia aldolase selectivity test. 1,500 tested, 4% active. Potency, µM (doses to about 57.5 µM), actives largely listed as inhibitors. shares compounds with Giardia FBPA inh-1. Rabbit muscle FBPA enzyme inhibition, selectivity counter-screen; further: nearly all actives have a fitted effect of over 60% in size
GAPDH counter – counter-screen for Giardia aldolase inhibitors: GAPDH coupling enzyme; 1,500 tested, 6% active; Potency, µM (titrated, usually from 57.5 µM), usual class: inhibitors; AID 2795; shares compounds with Giardia FBPA inh-1; GAPDH coupling enzyme counterscreen, biochemical, qHTS; further: nearly all actives have a fitted effect of over 55% in size
Of the large screens only hits and unclear results are named; the others gave an inactive call (follow-up assays come after a bar, where shown); ! = not active in a repeat; [ ] = dose if it differs, or a comment. Many of the other results were omitted from the sample, so hits are more common in it than they were. Unless noted, the call rests on the fitted dose curve; in most records, active means well fitted curve in the direction sought with a large enough effect; inconclusive means small, poorly fitted or top-dose-only effect, or another doubt; inactive means no such curve, though single readings can be large; an effect the other way counts as inactive or inconclusive.

O=C(CC(NCc1ccccn1)C(=O)O)Nc1ccccc1Cl (stereo unspecified)	Giardia FBPA inh-1 6.29µM | Giardia growth inconclusive | Mammal cell tox inactive | Giardia FBPA inh-2 inactive | Rabbit FBPA inh inactive | GAPDH counter inactive
CCOC(=O)c1cnc(-n2nc(C)cc2C)[nH]c1=O	Giardia FBPA inh-1 4.5µM | Giardia growth inactive | Mammal cell tox inactive | Giardia FBPA inh-2 inactive | Rabbit FBPA inh inactive | GAPDH counter inactive
COc1ccccc1NC(=O)Cn1cnc2c(oc3nc4c(cc32)CCCC4)c1=O	none
COc1ccc(Cl)cc1NC(=O)CSc1cn(CC(=O)N2CCCCC2)c2ccccc12	none (no result: Giardia FBPA inh-1, Shiga toxin inh, RE007 growth inh, Cycloheximide cs, LmPK inhibitor)
CCOc1ccc(CN2CCN(S(=O)(=O)c3ccc(NC(C)=O)cc3)CC2)cc1	Giardia FBPA inh-1 16µM | Giardia growth inconclusive | Mammal cell tox inactive | Giardia FBPA inh-2 inactive | Rabbit FBPA inh inactive | GAPDH counter inactive
Cc1nc(C)c(-c2csc(Nc3ccc(O)c(C(=O)O)c3)n2)s1	none
COc1ccc(CN2CCNCC2)c(OC)c1OC	Giardia FBPA inh-1 22µM! | Giardia growth inactive[10.4 µM] | Mammal cell tox inactive | Giardia FBPA inh-2 inactive | Rabbit FBPA inh inactive | GAPDH counter inactive
CN(CC(=O)NCc1ccccc1)Cc1cccc(F)c1	Giardia FBPA inh-1 10µM | Giardia growth inactive | Mammal cell tox inactive | Giardia FBPA inh-2 inactive | Rabbit FBPA inh inactive | GAPDH counter inactive
CCOC(=O)C1CCN(C(=O)c2ccc3c(c2)sc2nc(-c4ccccc4)cn23)CC1	none (no result: Giardia FBPA inh-1, Shiga toxin inh, RE007 growth inh, Cycloheximide cs, LmPK inhibitor)
COc1cc(/C=C(\C#N)C(=O)NCC2CCCO2)ccc1OCCC(C)C (stereo unspecified)	none
O=C(CN1CCCCCC1)N/N=C/c1cccc(Cl)c1	none
COc1ccc(NN=Nc2nc3c([nH]2)c(=O)n(C)c(=O)n3C)cc1	Tb PYK inh inconclusive, Giardia FBPA inh-1 18µM, Shiga toxin inh 84, Cycloheximide cs 40 | Giardia growth inconclusive | Mammal cell tox inactive | Giardia FBPA inh-2 13µM | Rabbit FBPA inh inconclusive | GAPDH counter inconclusive
COc1ccc(N2C(=O)CSC23C(=O)N(CC(=O)NC2CCCCC2)c2ccccc23)cc1 (stereo unspecified)	none (no result: Giardia FBPA inh-1, Shiga toxin inh, RE007 growth inh, Cycloheximide cs, LmPK inhibitor)
C/C(=N/NC(=O)c1nnn(-c2nonc2N)c1COc1ccccc1)c1ccccc1	none
CC(=O)c1cc(-c2ccc(F)cc2)n(CCC(=O)Nc2nc3ccc(C)cc3s2)c1C	none (no result: Giardia FBPA inh-1, Shiga toxin inh, RE007 growth inh, Cycloheximide cs, LmPK inhibitor)
COc1cccc(CN2CCN(Cc3cc(OC)c(OC)cc3OC)CC2)c1	Giardia FBPA inh-1 14µM | Giardia growth inactive | Mammal cell tox inactive | Giardia FBPA inh-2 inactive | Rabbit FBPA inh inactive | GAPDH counter inactive
COc1ccccc1C1(CC(=O)O)CCOC(C(C)C)C1 (stereo unspecified)	none
CN1CCO/C1=C(\C(Cl)=C(Cl)Cl)[N+](=O)[O-]	Giardia FBPA inh-1 18µM | Giardia growth inactive | Mammal cell tox inactive | Giardia FBPA inh-2 inactive | Rabbit FBPA inh inactive | GAPDH counter inactive
Cc1cccc(C)c1NC(=O)C(=O)NCc1ccccn1	none (no result: Giardia FBPA inh-1)
